From PubChem BioAssay (NCATS)
Where “and” joins values, the source holds several entries; their conditions need not be identical. Equal values may be shown once. Inconclusive results are not listed. Calls of active or inactive are those of the source. Unless noted, calls follow the shape of the dose curve; as a rule, active = well fitted curve in the direction sought with a large enough effect; inconclusive = small, poorly fitted or top-dose-only effect, or another doubt; inactive = no such curve, though single readings can be large; an effect the other way counts as inactive or inconclusive.

What was measured:
[1] = Cell Viability - BJ (AID 421; calls by dose curve;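 also: potency is read from the fitted curve at half-maximal effect; cells exposed to compound for 40 hours at 37 °C before readout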); conditions: BJ fibroblast viability, qHTS
Method in brief: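 Cytotoxicity in human BJ foreskin fibroblasts is scored as loss of cellular ATP after a 40-hour exposure, measured by luciferase luminescence. Controls are DMSO and 100 uM tamoxifen.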

[2] = Cell Viability - HepG2 (AID 433; calls by dose curve;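 also: potency is read from the fitted curve at half-maximal effect; cells exposed to compound for 40 hours; potency for ATP loss meaning cytotoxicity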); conditions: qHTS
Method in brief: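 In this qHTS format, a 40 h, 37 °C compound incubation of HepG2 cells in complete medium precedes a 20 min CellTiter-Glo step at room temperature. Tamoxifen and doxorubicin serve as positive controls; Hill-equation fits yield AC50.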

[3] = Cell Viability - HUV-EC-C (AID 542); conditions: HUV-EC-C endothelial cell viability, qHTS; series mostly up to 92.2 µM;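 also: cells exposed to compound for 40 hours; nearly all actives have a fitted effect of over 35% in size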; also: potency is read from the fitted curve at half-maximal effect; as to activity change, negative = cytotoxicity: % is scaled to controls: 0 for no effect and ±100 for the full control effect
Method in brief: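 CellTiter-Glo luminescence measured ATP loss in HUV-EC-C cells (1000/well) after 40 hr compound exposure at 37 °C, in complete culture medium. Concentration-response data were Hill-fitted to give AC50.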

[4] = Cell Viability - Mesenchymal (AID 546); conditions: mesenchymal cells viability, qHTS; activity change, negative = cytotoxicity: at 91.7 µM (top of the series);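 also: cells exposed to compound for 40 hours before reading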; also: potency is read from the fitted curve at half-maximal effect
Method in brief: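 CellTiter-Glo luminescence (intracellular ATP, 20 min room temperature) after 40 hr compound exposure at 37 °C of 1000 glomerulus-derived human kidney mesenchymal cells/well; AC50 values obtained by fitting qHTS concentration-response data to the Hill equation.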

[5] = Cellular Toxicity (caspase-3) Jurkat (AID 655); conditions: Jurkat caspase-3 activation, luminescence; caspase-3 activation: at 92.2 µM (top of the series), DMSO = 0%, tamoxifen = 100%;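 also: cells exposed to compound for 16 h at 37 °C before reading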
Method in brief: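 qHTS in human Jurkat T-cell leukemia line: 16 hr compound treatment at 37 °C, caspase-3/7 activity measured by Caspase-Glo luminescence. AC50 derived from Hill equation.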

[6] = Cellular Toxicity (caspase-3) NIH 3T3 (AID 666); conditions: NIH 3T3 caspase-3 activation, apoptosis/toxicity, 0% DMSO, 100% is 100 µM tamoxifen; series mostly up to 92.2 µM;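 also: caspase signal read after 16 h compound exposure; 0% = DMSO basal and 100% = 100 µM tamoxifen stimulation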
Method in brief: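 Caspase-Glo 3/7 luminescence reported caspase activation in 1000 NIH 3T3 cells/well after 16 h compound exposure at 37 C. DMSO set basal and 100 uM tamoxifen set 100% stimulation; concentration-response modeled with the Hill equation for AC50.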

[7] = Cell Viability - LYMP1-002 - Assay at 16 hr (AID 948); conditions: LYMP1-002 lymphoblastoid cell viability; series mostly up to 92.2 µM; also: potency is read from the fitted curve at half-maximal effect;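 as to activity change, negative = cytotoxicity: 0% = DMSO alone and full effect = 92 µM tetraoctylammonium bromide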
Method in brief: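 In this qHTS, lymphoblastoid LYMP1-002 cells (human) receive compounds for 16 hr at 37 C. Viability is taken from CellTiter-Glo ATP luminescence, and AC50 derives from standard Hill fits.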

[8] = MultiTox-Fluor Cytotoxicity Assay - LYMP1-002 - Live Cells (AID 955); conditions: LYMP1-002 lymphoblastoid live-cell protease fluorescence viability; series mostly up to 46.1 µM;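 also: cells exposed to compound for 16 hours; % is scaled to controls: 0 for no effect and ±100 for the full control effect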
Method in brief: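 After 16 h compound exposure at 37 C, live LYMP1-002 lymphoblastoid cells (2500/well) were quantified by cleavage of cell-permeant GF-AFC substrate, read at 405/510 nm after 60 min. Concentration-response fitted with Hill equation for AC50.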

[9] = Cell Viability - LYMP2-011 (AID 969); conditions: LYMP2-011 lymphoblastoid cells viability; series mostly up to 92.2 µM; also: nearly all actives have a fitted effect of over 60% in size; also: potency is read from the fitted curve at half-maximal effect
Method in brief: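 Cytotoxicity qHTS with ATP content as read-out: lymphoblastoid cells (2500/well) exposed to compound for 24 h at 37 C, then luciferase luminescence measured. Concentration-response data fitted with the standard Hill equation to give AC50.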

[10] = Cell Viability - LYMP2-013 (AID 970); conditions: LYMP2-013 lymphoblastoid cells viability; series mostly up to 92.2 µM; also: nearly all actives have a fitted effect of over 55% in size; also: potency is read from the fitted curve at half-maximal effect
Method in brief: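 qHTS cytotoxicity: ATP-dependent luminescence (CellTiter-Glo, 30 min room temperature) read after 24 h compound exposure at 37 C of 2500 LYMP2-013 lymphoblastoid cells per well. Concentration-response fitted with Hill equation to give AC50.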

[11] = Cell Viability - LYMP2-023 (AID 975); conditions: LYMP2-023 lymphoblastoid cell viability; series mostly up to 92.2 µM; also: nearly all actives have a fitted effect of over 55% in size; also: potency is read from the fitted curve at half-maximal effect;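 as to activity change, negative = cytotoxicity: cellular ATP measured by luciferase luminescence as viability proxy; plate controls were DMSO only for no effect and 92 µM tetraoctylammonium bromide control for full effect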
Method in brief: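 Intracellular ATP, read by CellTiter-Glo luminescence, reports viability after 24 hr compound exposure at 37 C. 2500 lymphoblastoid cells/well (LYMP2-023) seeded 5 hr beforehand; Hill fits give AC50; positive control tetraoctylammonium bromide.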

[12] = Cell Viability - LYMP2-025 (AID 976); conditions: LYMP2-025 lymphoblastoid cell viability; series mostly up to 92.2 µM;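 also: plate controls were DMSO only for no effect and tetraoctylammonium bromide control for full effect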
Method in brief: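 Cytotoxicity read as loss of intracellular ATP (luciferase luminescence) after 24 h compound treatment at 37 C. Uses LYMP2-025 lymphoblastoid cells in 1536-well format; Hill-equation modelling gives AC50; tetraoctylammonium bromide as positive control.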

[13] = Cell Viability - LYMP2-007 (AID 979); conditions: LYMP2-007 lymphoblastoid cell viability; series mostly up to 92.2 µM;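 also: cells exposed to compound for 24 h before reading; nearly all actives have a fitted effect of over 60% in size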; also: potency is read from the fitted curve at half-maximal effect;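 as to activity change, negative = cytotoxicity: 0% = DMSO only and the negative end = 92 µM tetraoctylammonium bromide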
Method in brief: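 AC50 values come from Hill-equation fits of luminescent intracellular ATP (CellTiter-Glo, 30 min, room temperature) following 24 h compound exposure at 37 C. Cells: LYMP2-007 lymphoblastoid line, 2500 per well, in complete culture medium.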

[14] = Cell Viability - LYMP2-008 (AID 980); conditions: LYMP2-008 lymphoblastoid cell viability, qHTS; series mostly up to 92.2 µM; also: nearly all actives have a fitted effect of over 60% in size; also: potency is read from the fitted curve at half-maximal effect; as to activity change, negative = cytotoxicity: % is scaled to controls: 0 for no effect and ±100 for the full control effect
Method in brief: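 Cytotoxicity determined from ATP-dependent luciferase luminescence (CellTiter-Glo) following 24 h compound exposure of human lymphoblastoid LYMP2-008 cells at 37 C. Concentration-response data fitted to the Hill equation to give AC50.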

[15] = Cell Viability - LYMP2-014 (AID 983); conditions: LYMP2-014 lymphoblastoid cells, viability qHTS; series mostly up to 92.2 µM; also: nearly all actives have a fitted effect of over 50% in size; also: potency is read from the fitted curve at half-maximal effect;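 as to activity change, negative = cytotoxicity: plate controls were DMSO only for no effect and 92 µM tetraoctylammonium bromide for full effect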
Method in brief: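 Intracellular ATP loss, read by luciferase luminescence, measures acute cytotoxicity after 24 h compound exposure of lymphoblastoid LYMP2-014 cells (2500/well, 37 C). Concentration-response data fitted to the Hill equation for AC50.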

[16] = Cell Viability - LYMP2-016 (AID 984); conditions: LYMP2-016 lymphoblastoid cell viability, qHTS; series mostly up to 92.2 µM; also: nearly all actives have a fitted effect of over 55% in size; also: potency is read from the fitted curve at half-maximal effect; as to activity change, negative = cytotoxicity: % is scaled to controls: 0 for no effect and ±100 for the full control effect
Method in brief: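 Concentration-dependent ATP depletion measured in LYMP2-016 lymphoblastoid cells, 24 h, 37 C; luciferase-based luminescent detection; Hill-equation AC50.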

[17] = Cell Viability - LYMP2-018 (AID 985); conditions: LYMP2-018 lymphoblastoid cells, viability (qHTS); series mostly up to 92.2 µM; also: nearly all actives have a fitted effect of over 50% in size; also: potency is read from the fitted curve at half-maximal effect;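 as to activity change, negative = cytotoxicity: plate controls were DMSO only for no effect and tetraoctylammonium bromide at 92 µM for full effect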
Method in brief: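 Viability read as CellTiter-Glo luminescence (cellular ATP) after 24 hr compound exposure at 37 C of 2500 LYMP2-018 lymphoblastoid cells/well, pre-plated 5 hr. Hill-equation modelling gave AC50.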

[18] = Cell Viability - LYMP2-026 (AID 989); conditions: LYMP2-026 lymphoblastoid cell viability, qHTS; series mostly up to 92.2 µM; also: nearly all actives have a fitted effect of over 50% in size; also: potency is read from the fitted curve at half-maximal effect
Method in brief: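 Cytotoxicity read as ATP-dependent luminescence (CellTiter-Glo, 30 min room temperature) after 24 h compound treatment at 37 C. LYMP2-026 lymphoblastoid line seeded at 2500 cells/well; AC50 derived by standard Hill equation.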

[19] = Cell Viability - LYMP1-002 - Assay at 40 hr (AID 994); conditions: LYMP1-002 lymphoblastoid cell viability; series mostly up to 92.2 µM; also: nearly all actives have a fitted effect of over 60% in size; also: potency is read from the fitted curve at half-maximal effect
Method in brief: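 Cytotoxicity was read as loss of cellular ATP (CellTiter-Glo luminescence) after 40 hr compound exposure at 37 C of 2500 LYMP1-002 lymphoblastoid cells per well. Concentration-response data were fitted with the standard Hill equation to give AC50.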

[20] = qHTS assay for cell viability of HEK293 cells (AID 743288); conditions: ATP luminescence (CellTiter-Glo), 18 h; max response: stronger effect = lower value; also: % is scaled to controls: 0 for no effect and ±100 for the full control effect; nearly all actives have a fitted effect of over 50% in size
Method in brief: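 HEK293, 18 h, 37 C, ATP luminescence. Cells at 2,000/well were allowed at least 5 h to settle before dosing; CellTiter-Glo developed 30 min at RT.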

C=CC(=O)CC
inactive: Potency [1] > 92 µM | Potency [2] > 92 µM | Potency [3] | Potency [4] | Potency [5] | outcome [6] | Potency [7] | outcome [8] | Potency [9] | Potency [10] | Potency [11] | Potency [12] | Potency [13] | Potency [14] | Potency [15] | Potency [16] | Potency [17] | Potency [18] | Potency [19] | max response [20] -3.35%

NC(=O)c1ccc([N+](=O)[O-])cc1
inactive: Potency [1] > 92 µM | Potency [2] > 92 µM | Potency [3] | Potency [4] | Potency [5] | outcome [6] | Potency [7] | outcome [8] | Potency [9] | Potency [10] | Potency [11] | Potency [12] | Potency [13] | Potency [14] | Potency [15] | Potency [16] | Potency [17] | Potency [18] | Potency [19] | max response [20] 4.95%

O=c1[nH]ncc2ccccc12
inactive: Potency [1] > 92 µM | Potency [2] > 92 µM | Potency [3] | Potency [4] | Potency [5] | outcome [6] | Potency [7] | outcome [8] | Potency [9] | Potency [10] | Potency [11] | Potency [12] | Potency [13] | Potency [14] | Potency [15] | Potency [16] | Potency [17] | Potency [18] | Potency [19] | max response [20] 0.756%

C/C=C1/C(=O)C[C@H]2[C@@H]3CCC4=CC(=O)CC[C@]4(C)[C@H]3CC[C@]12C
active: Potency [7] 50.1 µM | Potency [9] 50.1 µM | Potency [10] 50.1 µM | Potency [13] 39.8 µM | Potency [14] 50.1 µM | Potency [17] 50.1 µM
inactive: Potency [1] > 92 µM | Potency [2] > 92 µM | Potency [3] | outcome [6]

Nc1ccc2c(c1)C(=O)c1ccccc1C2=O
active: Potency [3] 31.6 µM
inactive: Potency [1] > 92 µM | Potency [5] | Potency [7] | outcome [8] | Potency [10] | Potency [11] | Potency [12] | Potency [13] | Potency [14] | Potency [15] | Potency [16] | Potency [17] | Potency [19] | max response [20] -13.3% and -4.81%

CCCCCCCC/C=C\CCCCCCCC(=O)N(CCO)CCO
active: Potency [3] 39.8 µM | caspase-3 activation [5] 96.6%
inactive: Potency [1] > 92 µM | Potency [2] > 92 µM | outcome [6] | Potency [7] | outcome [8] | Potency [9] | Potency [10] | Potency [11] | Potency [12] | Potency [13] | Potency [14] | Potency [15] | Potency [16] | Potency [17] | Potency [18] | Potency [19] | max response [20] -16%

CCCCCCCCC1CO1 (stereo unspecified)
inactive: Potency [1] > 92 µM | Potency [2] > 92 µM | Potency [3] | Potency [4] | Potency [5] | outcome [6] | Potency [7] | outcome [8] | Potency [9] | Potency [10] | Potency [11] | Potency [12] | Potency [13] | Potency [14] | Potency [15] | Potency [16] | Potency [17] | Potency [18] | Potency [19] | max response [20] 4.27%

CN(C)c1ccc(Cc2ccc(N(C)C)cc2)cc1
inactive: Potency [1] > 92 µM | Potency [2] > 92 µM | Potency [3] | Potency [4] | Potency [5] | outcome [6] | Potency [7] | outcome [8] | Potency [9] | Potency [10] | Potency [11] | Potency [12] | Potency [13] | Potency [14] | Potency [15] | Potency [16] | Potency [17] | Potency [18] | Potency [19] | max response [20] -15.2% and -24.3%

C[Si](C)(C)Cl
inactive: Potency [1] > 92 µM | Potency [2] > 92 µM | Potency [3] | Potency [4] | Potency [5] | outcome [6] | Potency [7] | outcome [8] | Potency [9] | Potency [10] | Potency [11] | Potency [12] | Potency [13] | Potency [14] | Potency [15] | Potency [16] | Potency [17] | Potency [18] | Potency [19] | max response [20] -4.36%

CC1=C(/C=C/C(C)=C/C=C/C(C)=C/C=O)C(C)(C)CCC1
active: Potency [1] 35.2 µM | Potency [3] 31.6 µM | Potency [4] 31.6 µM | Potency [9] 63.1 µM | Potency [10] 50.1 µM | Potency [11] 50.1 µM | Potency [13] 39.8 µM | Potency [14] 39.8 µM | Potency [15] 50.1 µM | Potency [16] 50.1 µM | Potency [17] 39.8 µM | Potency [18] 50.1 µM | Potency [19] 50.1 µM

CCCCCCCCOc1ccc(C(=O)O)cc1
inactive: Potency [1] > 92 µM | Potency [2] > 92 µM | Potency [3] | Potency [4] | Potency [5] | outcome [6] | Potency [7] | outcome [8] | Potency [9] | Potency [10] | Potency [11] | Potency [12] | Potency [13] | Potency [14] | Potency [15] | Potency [16] | Potency [17] | Potency [18] | Potency [19] | max response [20] 8.21%

O=C(Cl)c1ccc([N+](=O)[O-])cc1
inactive: Potency [1] > 92 µM | Potency [2] > 92 µM | Potency [3] | Potency [4] | Potency [5] | outcome [6] | Potency [7] | outcome [8] | Potency [9] | Potency [10] | Potency [11] | Potency [12] | Potency [13] | Potency [14] | Potency [15] | Potency [16] | Potency [17] | Potency [18] | Potency [19] | max response [20] 0.724%

C/C=C/C=C/C=O
active: Potency [9] 50.1 µM | Potency [10] 39.8 µM | Potency [11] 50.1 µM | Potency [13] 39.8 µM | Potency [14] 39.8 µM | Potency [15] 39.8 µM | Potency [16] 50.1 µM | Potency [17] 39.8 µM | Potency [18] 39.8 µM
inactive: Potency [1] > 92 µM | Potency [2] > 92 µM | Potency [3] | Potency [4] | Potency [5] | outcome [6] | Potency [7] | outcome [8] | Potency [19] | max response [20] -1.13%
